Source: PubChem BioAssay AID1835 (Johns Hopkins Ion Channel Center, 2009)
Among all 2,400 compounds or so, about 750 (31%) were called active.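 The calls were made as follows: active = median signal gain over dofetilide-blocked control wells reaching their mean plus 3 SD, so readout 1 at least 0; inactive = the rest.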 This is one part of the list.

target: Voltage-gated inwardly rectifying potassium channel KCNH2 (Homo sapiens) (UniProt Q12809); experiment: modulators restoring hERG flux under dofetilide – cell-based, thallium flux, duplicate retest, dofetilide IC70, confirmation (AID 1835); details: hERG cell line, FluxOR thallium flux, dofetilide-blocked; at 10 µM; stronger effect = higher value
Sequence (Q12809 whole entry, looked up): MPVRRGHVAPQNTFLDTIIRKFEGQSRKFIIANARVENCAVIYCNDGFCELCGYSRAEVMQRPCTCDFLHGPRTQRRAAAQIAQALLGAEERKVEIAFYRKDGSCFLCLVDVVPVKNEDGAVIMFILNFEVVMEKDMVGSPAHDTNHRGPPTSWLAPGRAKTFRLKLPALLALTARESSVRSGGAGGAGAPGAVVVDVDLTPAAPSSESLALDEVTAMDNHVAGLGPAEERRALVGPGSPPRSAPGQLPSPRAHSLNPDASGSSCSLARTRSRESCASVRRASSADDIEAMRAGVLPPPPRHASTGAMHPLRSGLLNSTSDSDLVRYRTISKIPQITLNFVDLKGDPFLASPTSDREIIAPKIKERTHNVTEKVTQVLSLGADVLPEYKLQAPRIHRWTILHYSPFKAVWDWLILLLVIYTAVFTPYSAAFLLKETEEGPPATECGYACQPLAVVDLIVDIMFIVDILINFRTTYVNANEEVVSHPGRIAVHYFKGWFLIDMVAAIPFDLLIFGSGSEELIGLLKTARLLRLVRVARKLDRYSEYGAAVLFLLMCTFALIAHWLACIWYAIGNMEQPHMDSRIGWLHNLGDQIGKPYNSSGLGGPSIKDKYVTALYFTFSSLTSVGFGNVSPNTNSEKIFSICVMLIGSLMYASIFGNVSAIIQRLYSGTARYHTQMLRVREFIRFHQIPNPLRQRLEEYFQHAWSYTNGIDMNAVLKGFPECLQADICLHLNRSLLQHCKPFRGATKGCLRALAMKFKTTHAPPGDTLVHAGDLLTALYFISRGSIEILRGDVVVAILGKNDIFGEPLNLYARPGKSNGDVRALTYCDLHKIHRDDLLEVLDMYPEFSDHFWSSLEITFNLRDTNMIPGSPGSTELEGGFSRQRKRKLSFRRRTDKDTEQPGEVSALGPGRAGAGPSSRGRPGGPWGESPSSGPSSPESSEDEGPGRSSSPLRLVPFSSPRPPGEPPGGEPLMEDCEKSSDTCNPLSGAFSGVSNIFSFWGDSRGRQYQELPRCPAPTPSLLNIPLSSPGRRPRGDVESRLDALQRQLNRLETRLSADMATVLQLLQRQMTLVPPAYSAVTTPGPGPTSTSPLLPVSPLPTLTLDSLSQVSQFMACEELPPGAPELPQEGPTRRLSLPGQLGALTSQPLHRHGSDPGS

Structure (SMILES) | activity increase over dofetilide control, less the hit threshold
O=Cc1cc(-c2ccccc2)[nH]c1-c1ccccc1 | -19% (inactive)
O=C(c1cccs1)N1CCN(C23CC4CC(CC(C4)C2)C3)CC1 | -21% (inactive)
CCOC(=O)CN1C(=O)SC(Nc2ccc(C)cc2)C1=O (stereo unspecified) | -10% (inactive)
S=c1nc(COc2ccccc2)[nH]c2ccccc12 | 100% (active)
O=C(O)CC1S/C(=N/N=C/c2ccc(-c3ccccc3[N+](=O)[O-])o2)NC1=O (stereo unspecified) | -22% (inactive)
COc1ccc(NC(=S)NC(=O)c2ccc(Br)o2)cc1 | 13% (active)
CC(NC(=O)CCNC(=O)c1ccco1)c1ccc(F)cc1 (stereo unspecified) | -5% (inactive)
COCCNC(=O)C(=O)N/N=C/c1ccc(C(=O)OC)cc1 | -11% (inactive)
O=C(NCc1cccc(Cl)c1)c1ccncc1 | -10% (inactive)
Brc1ccc(-c2csc(N3CCCCCC3)n2)cc1 | -3% (inactive)
Cc1c(Cl)c([N+](=O)[O-])nn1CC(=O)NCC(C)C | -20% (inactive)
COc1ccc(OCC(=O)NNC(=O)C(=O)Nc2cc(OC)ccc2OC)cc1 | 8% (active)
O=c1c(-c2ccc(Cl)cc2)[n+]([O-])c2ccccc2n1O | 64% (active)
CC(C)c1nc2sc3c(=S)nc[nH]c3c2c2c1CCC2 | 52% (active)
CCOc1ccc(N=Nc2ccc(O)c3ncccc23)cc1 | 0% (inactive)
Cc1cc(O)c(/C=N/OCc2ccc(Cl)cc2Cl)c(=O)o1 | -4% (inactive)
Oc1ccc(N=Nc2ccc3c(c2)OCCO3)c2ncccc12 | -4% (inactive)
Cc1cc(C)c(-c2c(O)c3c(n(C)c2=O)CC(C)(C)CC3=O)c(C)c1 | -16% (inactive)
C/C(N)=C(/C#N)C(=O)COC(=O)C1CCC(C(C)(C)C)CC1 (stereo unspecified) | -7% (inactive)
C/C(=C/CCC(C)C1CCC2(C)C3CCC4C(C)(C)C(=O)CCC4(C)C3=CCC12C)C(=O)O (stereo unspecified) | 15% (active)
O=C(Nc1nnc(-c2ccc3c(c2)CCCC3)o1)c1ccc(Cl)cc1Cl | 9% (active)

Structure (SMILES) | activity increase over dofetilide control, less the hit threshold
CN(C)c1oc(-c2ccccc2)nc1C#N | -17% (inactive)
O=C(O)c1ccccc1NC(=O)c1cc2ccccc2oc1=O | 10% (active)
Cc1cc(C)c(Cn2c3ccccc3c3cnn(CC(=O)NCc4ccccn4)c(=O)c32)c(C)c1 | -4% (inactive)
O=C(N/N=C\c1coc2ccccc2c1=O)c1ccco1 | -24% (inactive)
O=C(NC(=S)Nc1ccccc1)c1cncc(C#Cc2ccccc2)c1 | -8% (inactive)
S=c1[nH]nc(-c2ccco2)n1/N=C/C(Cl)=C/c1ccccc1 | -14% (inactive)
COc1ccc(C(CC(=O)O)NC(=O)C(c2ccccc2)c2ccccc2)cc1 (stereo unspecified) | -10% (inactive)
COc1cc(OC)cc(C(=O)NC(=S)N(Cc2ccccc2)C(C)C)c1 | 30% (active)
N=c1c2cn[nH]c2nc(SCC(=O)c2ccc(Br)cc2)n1-c1ccc(Br)cc1 | -3% (inactive)
O=C(NC(=S)Nc1ccccc1N1CCCC1)c1ccc([N+](=O)[O-])cc1 | 4% (active)
O=C1CC(c2ccco2)CC2=C1C1c3ccccc3C(=O)N1c1ccccc1N2 (stereo unspecified) | -3% (inactive)
CCOc1cc(N2CCOCC2)c(OCC)cc1NC(=O)CCC1CCCC1 | -11% (inactive)
CCc1ccc2[nH]c(O)c(N=Nc3nc(-c4ccccc4)cs3)c2c1 | -8% (inactive)
Cc1cc(C)n(-c2nc(NCCCN(C)C)c3c4c(sc3n2)CCCC4)n1 | -10% (inactive)
O=C(CCc1nc(-c2ccccc2)no1)N1CCCC1 | -20% (inactive)
O=C(O)c1cccc2cc(-c3ccccc3)oc(=O)c12 | -13% (inactive)
Cc1nn(-c2ccccc2)c(C)c1S(=O)(=O)O | -6% (inactive)
COc1ccc(NC(=S)NC(NC(=O)c2cccc3ccccc23)C(Cl)(Cl)Cl)c([N+](=O)[O-])c1 (stereo unspecified) | -23% (inactive)
O=C(NC(=S)N(Cc1ccccc1)Cc1ccccc1)c1ccccc1F | 32% (active)
CC1CCCCC1NC(=S)NC(=O)c1cccs1 (stereo unspecified) | 44% (active)
CCc1noc(C)c1C(=O)N1CCCC(N2CCN(c3ccccc3F)CC2)C1 (stereo unspecified) | -1% (inactive)

Structure (SMILES) | activity increase over dofetilide control, less the hit threshold
CC1Cc2ccccc2N1C(=S)NC(=O)C1(C)CC1(Cl)Cl (stereo unspecified) | 42% (active)
COc1ccc(CCNC(=O)C(=O)Nc2ccc3c(c2)OCO3)cc1OC | -22% (inactive)
CCOC(=O)CP(=O)(c1ccccc1)c1ccccc1 | -9% (inactive)
CCCN1CCC(NC(=O)CC2C(=O)NCCN2Cc2cccc(OC)c2)CC1 (stereo unspecified) | -6% (inactive)
O=C(COc1ccccc1Cl)NC(=S)Nc1ccccc1N1CCCC1 | 15% (active)
Cc1cc(C)c(S(=O)(=O)NCc2ccccn2)c(C)c1 | -6% (inactive)
CN(C)CCOC(=O)C1(c2ccccc2)CCCC1 | -3% (inactive)
Cc1cccc(N/C(N)=N/c2nc(C)cc(=O)[nH]2)c1 | -9% (inactive)
COc1ccc(C(=O)NNC(=O)C(=O)NC2CCCCC2)cc1 | 5% (active)
COC(=O)c1ccnc(/C=N/O)c1 | -13% (inactive)
CCCCn1nnc(NC(=O)c2ccc(-c3cccc([N+](=O)[O-])c3)o2)n1 | -6% (inactive)
CC(C)(C)NC(=O)CN(C(=O)CS(=O)CC(=O)Nc1ccc(F)cc1)c1cccc(F)c1 (stereo unspecified) | -13% (inactive)
COc1ccc(C(=O)NNC(=O)CSc2nnc(COc3ccccc3)n2C)cc1 | -24% (inactive)
O=C(CNCC1CCCO1)N1CCCCCC1 (stereo unspecified) | -11% (inactive)
COc1ccc(CNC(=O)C(=O)c2cn(CC(=O)N3CCCC3)c3ccccc23)cc1 | -21% (inactive)
Cn1c(=O)c2c(ncn2CC(=O)OCc2ccccc2)n(C)c1=O | -11% (inactive)
COCCn1c(=S)[nH]c2sc3c(c2c1=O)CCC(C)C3 (stereo unspecified) | 44% (active)
Cc1ccc(Nc2nc(-c3ccncc3)cs2)cc1 | -8% (inactive)
O=C(NCCc1ccc(F)cc1)c1coc(=O)c(Br)c1 | -17% (inactive)
